The panel holds about 83,000 compounds, 20% with a hit somewhere; the sample as a whole holds those more often.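 Testing used 96-well plates and a 48-hour single-concentration exposure. Example: -40 means 40% of the starting cells died.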 Unmarked numbers belong to inactive results. How the source made its calls: active means growth percent below 10; inactive means the rest.
System: HCC-2998 colon
Experiment: NCI-60 one-dose screen, 48 h (100 = growth as untreated, 0 = no growth, -100 = all killed)
Conditions: 10 µM unless noted

Point of comparison: `O=C(CCCl)OCCOc1ccccc1`, growth 108%. Against it:
- OCC1OC(n2ccc3c2ncn2ncnc32)C(O)C1O (configuration not stated) — lower, 29.1%
- Nc1cc(N)ncn1 — lower, 99.6%
- CCC(/C=C\C(C)=O)CC — lower, 106%
- Cc1[nH]c(=S)[nH]c(=O)c1C — lower, 103%
- CC(C)Sc1ncnc2nc[nH]c12 — the same, 108%
- CC(C)N(CCCC#N)C(C)C — lower, 106%
- C=C1C(=O)C2CCN1CC2 — lower, 106%
- CCCCOC(=O)c1ccccc1O — higher, 122%
- CC1CC(C)S(=O)(=O)C1 (configuration not stated) — lower, 99%
- C=CC1=NC(C)(C)CC(C)O1 (configuration not stated) — higher, 110%
- CN(C)c1ncnc2c1cnn2C — lower, 98%
- COc1cc(OC)c(NC(=O)C(Sc2nc(C)cc(C)c2C#N)c2ccccc2)cc1Cl (configuration not stated) — higher, 111%
- CC(=O)NCNC(C)=O — higher, 113%
- CCCCNC(=O)c1ccc(OCC)cc1 — lower, 104%
- Nc1ccc(F)c(Cl)c1F — lower, 100%
- C=C(OC(C)=O)c1ccccc1 — higher, 110%
- C/C=C/C1OCC(CC)C(CCC)O1 (configuration not stated) — higher, 124%
- COc1ccc(C2CC(c3ccccc3)=Nc3ccccc3S2)cc1 (configuration not stated) — higher, 111%
- Clc1cccc(Cl)c1C1CSc2ccccc2N=C1c1ccccc1 (configuration not stated) — lower, 95.4%
- COC1CC(OC(=O)c2ccc([N+](=O)[O-])cc2)C(COC(=O)c2ccc([N+](=O)[O-])cc2)O1 (configuration not stated) — higher, 112%
- CC(=O)NC(CCC(=O)c1ccccc1)C(=O)O (configuration not stated) — the same, 108%
- ClCc1cccc2c(CCl)cccc12 — lower, 55.8%
- CCCCCCCCCCCCCCCCCC(=O)NCCNC(=O)CCCCCCCCCCCCCCCCC — lower, 82.1%
- O=C(O)CC1=CCCCC1 — lower, 94.3%
- c1cc(CNCCNCc2ccncc2)ccn1 — lower, 102%
- O=C1CSc2ccccc2N1 — lower, 99.6%
- CC(C)OCC(CCl)OC(=O)Nc1ccccc1 (configuration not stated) — lower, 95.6%
- COCC(N)=O — higher, 110%
- Nc1cc(F)ccc1[N+](=O)[O-] — lower, 102%
- CC(C)=CCC[C@@H](C)[C@H]1CC[C@@]2(C)C3=C(CC[C@]12C)[C@@]1(C)CC[C@H](O)C(C)(C)[C@@H]1CC3 — lower, 101%
- BrCc1cccc(C[P+](c2ccccc2)(c2ccccc2)c2ccccc2)c1 — lower, 33.1%
- COc1ccc(/C=N/NC(=O)COCC(=O)N/N=C/c2ccc(OC)cc2)cc1 — higher, 111%
- CCOC(=O)CSCCC#N — lower, 104%
- Cc1cccc2ccccc12 — lower, 99.8%
- CCC(=O)C1C(=O)c2ccccc2C1=O — lower, 106%

Molecule `CCC12OC(COc3ccccc3)CN1CCN2c1ccccc1` (configuration not stated) has a growth of 115% [100 µM].
